A selection: hits, their analogues and other compounds. The true share with any hit is near 1.8%.
p53ts 39C kill: kills p53ts cells at the nonpermissive temperature; actives 1.5% (n = 130,000); Potency, µM (doses to about 46.1 µM), most hits filed as cytotoxic; AID 902; H1299-p53A138V viability at 39C, ATP luminescence, 24 h; also: nearly all actives have a fitted effect of over 55% in size
p53ts 32C tox: cytotoxicity in p53ts cells at permissive temperature; actives 0.93% (n = 130,000); Potency, µM (titrated, usually from 46.1 µM), hits mostly cytotoxic; H1299-p53A138V at 32C, ATP luminescence viability, 24 h; also: nearly all actives have a fitted effect of over 55% in size
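ATP-content luminescence (ATPlite) read-out after 24 h compound exposure at 32C in H1299-p53A138V cells (600/well). Tested up to 46 uM. Normalized to DMSO (0%) and 100 uM tamoxifen (100% killing); Hill-fit AC50.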
IkB signaling: IkB pathway inhibition in ABC-DLBCL cells | ABC-DLBCL IkBa-CBG/CBR dual luciferase ratio, 4 h; response scale: scaled: untreated 0%, proteasome inhibitor 100% | Potency, µM (top dose mostly 57.1 µM) | actives 0.04% (n = 110,000); active = well fitted curve in the direction sought with a large enough effect in the signal ratio, not every such curve was filed as active; inconclusive = small, poorly fitted or top-dose-only effect, or a change in a side signal; the % refers to the signal ratio;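 also: the direction sought is a rising ratio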
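Curves were fitted separately to fusion (green), unfused (red) and ratio luminescence, then classed by r2, magnitude and activity. Cells: OCI-Ly3, 4 h compound plus doxycycline at 37C; 10 uM MG-132 defined full response.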
Imprint erasure: induces erasure of genomic imprints in mouse ES cells; Potency, µM (top dose mostly 60.7 µM), usual class: activators; mouse ES Peg3-LacZ reporter, beta-gal luminescence, 40 h; AID 1948; actives 0.02% (n = 110,000)
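Readout: BetaGlo luminescence (5 min, room temp) for LacZ from the normally silent maternal Peg3 allele in female Peg3LacZ-Neo ES cells. Cells 300/well, 40 h, 37C, 5% CO2. Data normalized per plate to negative controls.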
Large screens that a line does not name were inactive. Unless noted, calls follow the shape of the dose curve; as a rule, active = well fitted curve in the direction sought with a large enough effect; inconclusive = small, poorly fitted or top-dose-only effect, or another doubt; inactive = no such curve, though single readings can be large; an effect the other way counts as inactive or inconclusive.

Cc1cc(C)c2c(N)c(C(=O)Nc3ncc(C)s3)sc2n1	p53ts 39C kill 0.79µM, p53ts 32C tox 1µM (no result: IkB signaling, Imprint erasure)
O=C(Nc1ccc2c(c1)OCCO2)c1ccccc1F	p53ts 39C kill 7.94µM, p53ts 32C tox 5.01µM, IkB signaling inconclusive
CCOC(=O)c1ccc(NC(=O)CC2SCCNC2=O)cc1 (stereo not given)	p53ts 39C kill 13µM, p53ts 32C tox 13µM
Cc1ccccc1NS(=O)(=O)c1ccc2[nH]cc(C(=O)NCCc3ccccc3)c(=O)c2c1	IkB signaling inconclusive
COc1ccccc1-n1cc(C(=O)NCC(=O)N2CCN(c3ccccc3)CC2)c2ccccc2c1=O	p53ts 39C kill 13µM, p53ts 32C tox 13µM
Cc1cc(C)nc(Nc2ccc(N3CCCC3)cc2)n1	none
Cc1ccc(C)c(N2CCN(CCCNC(=O)c3ccc4nc(N5CCC(C)CC5)sc4c3)CC2)c1	p53ts 39C kill 13µM, IkB signaling inconclusive
Cc1ccc(-n2nc3c(N4CCC(C(=O)NC(C)c5ccccc5)CC4)nnc(C)c3c2C)cc1 (stereo not given)	p53ts 39C kill 16µM, p53ts 32C tox inconclusive, IkB signaling inconclusive
CCCN(CCC)C(=O)Cn1c(=O)n(-c2ccc(OC)cc2)c(=O)c2ccc(C(=O)NCc3ccc(C)cc3)cc21	none
CCCCN(CC)S(=O)(=O)c1ccc(C(=O)Nc2nnc(-c3cccs3)o2)cc1	p53ts 39C kill 12.6µM, p53ts 32C tox inconclusive, IkB signaling inconclusive
Cc1cccc(N2CCN(C(=O)c3cn(C)c4ccc(S(=O)(=O)N(C)C)cc4c3=O)CC2C)c1 (stereo not given)	IkB signaling inconclusive
CCOc1ccc(-c2cc(C(=O)NCCc3ccc(OC)c(OC)c3)c3c(-c4ccc(F)cc4)[nH]nc3n2)cc1	p53ts 39C kill inconclusive
Cc1ccc(/C=C/C(=O)Nc2ccccc2C(N)=O)o1	p53ts 39C kill 5µM, p53ts 32C tox 7.9µM, IkB signaling inconclusive
CS(=O)(=O)c1nc(-c2ccccc2)cc(C(F)(F)F)n1	p53ts 39C kill inconclusive, p53ts 32C tox 6.3µM, IkB signaling inconclusive
COc1ccc(Cn2ccc3nc(C)c(C(=O)N4CCN(c5cc(C)ccc5C)CC4)cc3c2=O)cc1	IkB signaling inconclusive
CCOc1ccc(-c2cc3nc(C4CCN(C(=O)OC(C)(C)C)CC4)c(C(=O)Nc4cccc(C(F)(F)F)c4)cn3n2)cc1	none
Cc1ccc(NC(=O)C(=O)NCC(c2cccnc2)N2CCOCC2)cc1Cl (stereo not given)	p53ts 39C kill 20µM, p53ts 32C tox inconclusive, IkB signaling inconclusive
NC(Cc1ccccc1)=NCC(=O)O	none
N#Cc1cc2c(nc1SCc1nc3ccccc3[nH]1)CCC2	p53ts 39C kill 5µM, p53ts 32C tox 4µM, IkB signaling inconclusive
CCOC(=O)CN(Cc1ccccc1)C(C(=O)NC1CCCCC1)c1ccccc1 (stereo not given)	p53ts 39C kill 2.5µM, IkB signaling inconclusive
CCc1ccc(S(=O)(=O)Nc2ccc3c(c2)n(C)c(=O)c(=O)n3C)cc1	none
NC(=O)c1ccccc1N/C=C/C(=O)c1cccs1	p53ts 39C kill inconclusive, p53ts 32C tox 11µM (no result: IkB signaling, Imprint erasure)
CC1CCN(c2ccc(-c3cccc(NS(=O)(=O)c4ccc(F)cc4F)c3)nn2)CC1	p53ts 39C kill 13µM, p53ts 32C tox 16µM, IkB signaling inconclusive
O=C(O)c1ccc([N+]2=Cn3c(nc4ccccc43)C2)cc1	none
CCCc1nn2cc(-c3ccc(C)c(C)c3)nc2s1	p53ts 39C kill 7.9µM, p53ts 32C tox 7.9µM, IkB signaling inconclusive
Cc1cccc(NC(=O)c2cnc3sccn3c2=O)c1	p53ts 39C kill 10µM, p53ts 32C tox 7.9µM
CCC1SC(=NC(=O)c2ccc(Cl)c(Cl)c2)NC1=O (stereo not given)	p53ts 39C kill 7.9µM, p53ts 32C tox 7.9µM, IkB signaling inconclusive
CCCSc1nnc(Cc2cc(=O)[nH]c(=O)[nH]2)n1-c1cc(C)ccc1C	Imprint erasure 10µM
Cn1c(=O)n(C)c2cc(NS(=O)(=O)c3ccc4c(c3)CCCC4)ccc21	IkB signaling 7.94µM
O=C(O)[C@H]1O[C@H]1C(=O)O	none
COC(=O)Cc1c(C)nc2nc(-c3ccc(C)cc3)[nH]n2c1=O	p53ts 39C kill inconclusive, p53ts 32C tox 10µM, IkB signaling inconclusive
CCOc1ccc2nc(-c3ccccc3)[nH]c2c1	p53ts 39C kill 5.01µM, p53ts 32C tox 6.31µM, IkB signaling inconclusive
Cc1ccc(-c2csc(/C(C#N)=C/c3ccccc3Cl)n2)cc1	none
O=C(CC1S/C(=N/N=C/c2cccs2)NC1=O)Nc1ccc(Cl)c(Cl)c1 (stereo not given)	none (no result: p53ts 32C tox, IkB signaling, Imprint erasure)
CCOC(=O)c1ccc(NC(=O)c2cc(=O)c3cc(CC)ccc3o2)cc1	none
COC1=C(OC)C(=O)c2ccccc2C1=O	p53ts 39C kill 4µM, p53ts 32C tox 6.3µM
Cc1c(C(=O)Nc2ccc(F)cc2F)nnn1-c1ccccc1Br	none
CCn1c(CC2C(=O)N(C)c3ccc(Br)cc32)nc2ccccc2c1=O (stereo not given)	none
CC(=O)c1cnc2c(-c3ccc(Cl)cc3)c(C)nn2c1C	none (no result: IkB signaling, Imprint erasure)
COc1ccc(CNS(=O)(=O)c2cc(C(=O)Nc3cc(Cl)cc(Cl)c3)ccc2F)cc1	p53ts 39C kill inconclusive, IkB signaling inconclusive
COc1ccc2[nH]c3nc(SC(C)C)nnc3c2c1	p53ts 39C kill 10µM, p53ts 32C tox 15.8µM, IkB signaling inconclusive
Cc1cccc(N/C=C/C(=O)c2cccs2)c1C	p53ts 39C kill 10µM (no result: p53ts 32C tox, IkB signaling, Imprint erasure)
Cc1ccc(C(C(=O)NC2CCCCC2)N(C)Cc2ccccc2)cc1 (stereo not given)	none
Cc1ccc(Cl)cc1NS(=O)(=O)c1ccc2oc(=O)c3ncn(C)c3c2c1	p53ts 39C kill 20µM, p53ts 32C tox inconclusive
Nc1nc(SCCc2ccccc2)c2[nH]cnc2n1	none
CCCCCCCC/C=C\CCCCCCCC(=O)NCCc1ccc(O)c(O)c1	p53ts 39C kill 13µM, p53ts 32C tox inconclusive
CN(C)c1ccc2nc3ccc(=[N+](C)C)cc-3sc2c1	p53ts 39C kill 3.16µM
CC(C(=O)O)c1ccc(N2Cc3ccccc3C2=O)cc1 (stereo not given)	p53ts 39C kill 10µM, p53ts 32C tox 10µM (no result: IkB signaling)
CCCC(c1nnnn1Cc1ccc(F)cc1)N1CCN(C2CCCCC2)CC1 (stereo not given)	p53ts 39C kill 20µM, p53ts 32C tox inconclusive
O=C(COC(=O)c1ccco1)Nc1ccc2c(c1)OCCO2	none
Cc1ccc(C(=O)Nc2cccc(C(=O)OCc3cc(=O)n4c5c(sc4n3)CCCC5)c2)cc1	IkB signaling inconclusive
CCc1ccc2oc(-c3cccc(NC(=O)c4ccc(N5CCC(C)CC5)c([N+](=O)[O-])c4)c3)nc2c1	IkB signaling inconclusive
CCc1ccc(-n2nc(CO)c(C(=O)NCC(c3ccccc3)c3ccccc3)n2)cc1	none
CCOc1ccc(S(=O)(=O)Nc2cccc(-c3ccc(N4CCC(C)CC4)nn3)c2)cc1	p53ts 39C kill 10µM, p53ts 32C tox 10µM
CS[C@@H](CC(=O)O)C(=O)O	none
O=c1cc(-c2ccccc2)oc2cc(O)c(O)c(O)c12	p53ts 39C kill 0.63µM, p53ts 32C tox inconclusive
Cc1ccc2nc(-c3cccc(N)c3)[nH]c2c1	p53ts 39C kill 11.2µM, p53ts 32C tox 14.1µM (no result: IkB signaling, Imprint erasure)
